Hits are enriched below; roughly 12% of the tested compounds scored in any of these assays.
AMA1-RON2 inh = qHTS for Inhibitors of AMA1-RON; Towards Development of Antimalarial Drug Lead: Primary Screen; Plasmodium falciparum AMA1 (3D7) - RON2 peptide interaction; AlphaScreen AMA1-biotinylated RON2 peptide binding; Potency, µM (highest dose often 58.2 µM), for inactives: top-dose activity change, negative = inhibition, usual class: inhibitors; AID 720542, 2013; 360,000 tested, 0.2% active;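 further: potency means the concentration at half of the fitted maximal effect; 0% = vehicle wells and -100% = peptide control; nearly all actives have a fitted effect of over 45% in size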
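AMA1 (3D7) with his tag at 25 nM final met compounds first, then biotinylated RON2 peptide at 25 nM; detection used donor plus acceptor beads, 10 µg/mL apiece, read by AlphaScreen after 30 min at room temperature.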
SARS PLpro yeast-1 = qHTS of Yeast-based Assay for SARS-CoV PLP | Potency, µM (highest dose often 32.9 µM), without a hit: at the highest dose activity, positive = growth rescue, hits mostly activators | S. cerevisiae expressing SARS-CoV PLpro, growth rescue | AID 485353, 2010 | 330,000 tested, 0.19% active; calls by dose curve; further: potency means the concentration at half of the fitted maximal effect; 0% is about no effect; nearly all actives have a fitted effect of over 55% in size
Pf growth 48h = Primary qHTS for delayed death inhibitors of the malarial parasite plastid, 48 hour incubation; P. falciparum luciferase growth in erythrocytes, 48 h; Potency, µM (doses to about 28.7 µM), for the others: at the highest dose activity change, negative = inhibition, usual class: inhibitors; 310,000 tested, 5.9% active; AID 504832, 2011; further: potency means the concentration at half of the fitted maximal effect; on the % scale 0 is the no-effect control and ±100 the full control effect
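A one-generation exposure of luciferase-tagged malaria parasites in RPMI 1640/Albumax erythrocyte culture, 37 C and 5% CO2. Inhibition is inferred from decreased luminescence after adding detection reagent.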
NS1 inh = qHTS Assay for Inhibitors of Influenza NS1 Protein Function | Potency, µM (highest dose often 46.1 µM), without a hit: at the top dose activity, positive = more growth | 270,000 tested, 0.4% active | AID 2326, 2010; calls by dose curve; further: potency means the concentration at half of the fitted maximal effect; actives are rising curves; nearly all actives have a fitted effect of over 50% in size
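In this qHTS, NS1 from influenza A is expressed in budding yeast, where it slows growth. Cells are switched from glucose to 2% galactose medium (pH 6.0, -URA), treated with compound, and growth recovery is read at OD600.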
Pf growth 96h = Primary qHTS for delayed death inhibitors of the malarial parasite plastid, 96 hour incubation | AID 504834, 2011 | Potency, µM (highest dose often 28.7 µM), for the others: at the highest dose activity change, negative = inhibition, usual class: inhibitors | P. falciparum luciferase reporter growth, 96 h | 320,000 tested, 6.9% active; further: potency means the concentration at half of the fitted maximal effect; on the % scale 0 is the no-effect control and ±100 the full control effect
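Parasite growth measured via integrated firefly luciferase reporter in P. falciparum. Infected erythrocytes at 2% hematocrit, 0.05% parasitemia final were treated 96 hours at 37 C under 5% CO2, and luminescence was read.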
HCV inh = qHTS Assay for Inhibitors of Hepatitis C Virus (HCV) | 340,000 tested, 3.4% active | Huh7.5.1 HCVcc-Cre infection, luciferase reporter, 44 h | Potency, µM (top dose mostly 41.8 µM), without a hit: top-dose activity change, negative = inhibition, most hits filed as inhibitors; further: potency means the concentration at half of the fitted maximal effect; on the % scale 0 is the no-effect control and ±100 the full control effect
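Luciferase read-out (15 sec integration) after a 15 min room-temperature substrate step quantifies HCVcc-Cre infection. Cells, 1,000 per well, had compound added 4 h post-plating, then virus at ~0.5 moi, and were cultured 44 h.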
SARS PLpro yeast-2 = qHTS of Yeast-based Assay for SARS-CoV PLP: Hit Validation | calls only | 1,000 tested, 19% active | shares compounds with SARS PLpro yeast-1 | yeast expressing SARS-CoV PLpro, growth phenotype rescue; call rule not given here
Active calls of the source: *; i = inactive; ? = inconclusive; . = no result given; + = active, no number; [ ] = remark or other dose. Unless noted, the call rests on the fitted dose curve; in most records, active means well fitted curve in the direction sought with a large enough effect; inconclusive means small, poorly fitted or top-dose-only effect, or another doubt; inactive means no such curve, though single readings can be large; an effect the other way counts as inactive or inconclusive.

SMILES	AMA1-RON2 inh	SARS PLpro yeast-1	Pf growth 48h	NS1 inh	Pf growth 96h	HCV inh	SARS PLpro yeast-2
CN1CCN(CC(=O)Nc2ccc(OC(F)(F)F)cc2)CC1	-20.4%	1.4%	-6.5%	14.0%	-14.2%	?	.
Cc1cc(Nc2ccccc2)nc(N2CCN(C(=O)c3ccc4c(c3)OCO4)CC2)n1	-19.0%	.	2.0%	.	33.0%	?	.
COc1ccc(C(C(=O)NC(C)(C)C)N(CCO)C(=O)CCC(=O)Nc2cc(C)on2)cc1 (stereo unspecified)	19.1%	0.5%	-12.0%	8.2%	0.0%	8.5%	.
Cc1ccc(SCCCCN2C(=O)NC(C)(C)C2=O)cc1	0.9%	?	5.1%	-5.5%	45.1%	?	i
Cc1cccc(N(C(=O)c2sc(C)nc2C)C(C(=O)NCc2ccco2)c2ccccc2)c1 (stereo unspecified)	1.6%	3.9%	?	-8.4%	?	-14.1%	.
CCN(CC)c1nc(Nc2ccccc2)nc(Oc2ccc(=O)n(C)n2)n1	-2.9%	1.7%	?	-22.0%	0.5%	?	.
Cn1c2ccccc2n2c(=O)c(=O)n(CC(=O)c3ccc(Cl)cc3)nc12	6.9%	11.2µM*	-5.4%	23.0%	21.3%	31.1%	i
CCOC(=O)C1CCN(C(=O)CN(c2cc(Cl)ccc2OC)S(=O)(=O)c2ccccc2)CC1	11.6%	?	14.7µM*	3.4%	?	14.5%	i
Cc1ccc(NC(=O)C/C(N)=N/OC(=O)Nc2ccc(C)c(Cl)c2)cc1	8.0%	5.4%	-4.5%	.	23.1%	2.1%	.
CC(=NCc1cccnc1)c1c(O)n(-c2ccccc2C)c(=O)[nH]c1=O	11.6%	3.55µM*	.	7.7%	-3.2%	5.9%	i
Cc1cc(C)cc(NC(=O)C(=O)NCc2ccccn2)c1	17.3%	?	10.2%	0.6%	27.5%	0.0%	i
CCOC(=O)CSc1nc2ccccc2c(=O)n1C	8.5%	?	?	-13.6%	-19.5%	4.6%	i
CC(=O)N1N=C(c2ccccc2)CC1c1ccccc1[N+](=O)[O-] (stereo unspecified)	-2.6%	18.4%	?	-1.1%	-8.6%	6.7%	.
O=S(=O)(Nc1ccon1)c1ccc(F)c(F)c1	8.3%	1.4%	-5.8%	2.5%	?	10.3%	.
Nc1nonc1C(=Nc1ccccc1)NO	4.3%	?	11.6%	-3.2%	?	2.4%	i
O=C(NCCCN1CCCC1=O)c1ccc(Cl)c(Cl)c1	-3.3%	0.5%	-13.6%	.	4.4%	-0.5%	.
CC(C)(C)c1nnc(N/N=C/c2ccccc2O)n(N)c1=O	11.1%	3.16µM*	3.29µM*	-33.9%	?	?	i
COc1ccc(C(=O)C2CCCN(Cc3ccc4nonc4c3)C2)c(OC)c1 (stereo unspecified)	0.0%	0.1%	22.2%	-2.4%	?	?	.
CN1C(=O)SC(Nc2ccccc2)C1=O (stereo unspecified)	2.3%	12.6µM*	-17.0%	-3.2%	?	-0.2%	i
COc1ccc(N(CC(=O)Nc2cc(Cl)ccc2OC)S(=O)(=O)c2c(C)noc2C)cc1	-3.0%	?	10.4µM*	-23.7%	9.28µM*	?	+
O=C(N/N=C/c1ccc(F)cc1)c1ccccc1	-0.5%	-3.7%	101.8%	.	20.6%	7.4%	.
CCn1c(COc2cccc(C)c2)nnc1SCC(=O)CC(=O)Nc1ccccc1OC	79.1%	3.6%	?	13.6%	17.7%	-19.1%	.
CC1CCCC(NC(=O)COc2ncnc3ccccc23)C1C (stereo unspecified)	14.8%	?	.	.	.	-0.2%	i
COc1ccc(OC)c(C(c2nnnn2C2CCCC2)N2CCN(c3ccccc3)CC2)c1 (stereo unspecified)	?	-18.5%	?	-33.4%	?	-24.1%	.
CC(C(=O)Nc1cccnc1)N1C(=O)c2ccccc2C1=O (stereo unspecified)	-0.5%	2.9%	3.8%	-4.2%	22.3%	21.9%	.
SMILES	AMA1-RON2 inh	SARS PLpro yeast-1	Pf growth 48h	NS1 inh	Pf growth 96h	HCV inh	SARS PLpro yeast-2
COc1ccc(C(C)NC(=O)c2ccccc2Cl)cc1OC (stereo unspecified)	-2.8%	11.2µM*	9.9%	-9.9%	25.4%	8.1%	+
O=S(=O)(O)CCCS(=O)(=O)O	.	.	-9.4%	.	4.9%	.	.
O=C(Nc1ccc(F)cc1)C(c1ccccc1)N1CCN(S(=O)(=O)c2ccccc2)CC1 (stereo unspecified)	-7.5%	?	-11.8%	22.0%	?	?	i
COc1ccc(Nc2nc(N)nc(CN3CCOCC3)n2)cc1	41.2%	11.0%	5.1%	-5.5%	7.6%	12.9%	.
CCOC(=O)N1CCN(C(=O)CCS(=O)(=O)c2cc3c(cc2Cl)NC(=O)CO3)CC1	5.0%	?	-4.2%	-7.5%	19.4%	14.1%	i
CC(=O)c1ccc(N(C)C)cc1	-1.4%	2.82µM*	.	-10.0%	-18.2%	-13.1%	i
CC1Cc2ccccc2N1c1nc(C2CC2)nc2c1nnn2Cc1ccccc1 (stereo unspecified)	3.7%	?	-2.6%	-6.5%	-5.2%	4.0%	+
CC(NC(=O)c1ccco1)c1nc(-c2ccccc2Cl)no1 (stereo unspecified)	-7.0%	-1.1%	10.5%	-0.9%	?	29.0%	.
COc1ccc2cc(C(=O)N/N=C/c3sc4ccccc4c3O)ccc2c1	56.5%	5.01µM*	?	13.9%	40.4%	?	+
Cc1ccc(S(=O)(=O)N2CCC(C(=O)Nc3ccc(S(=O)(=O)N4CCOCC4)cc3)CC2)cc1	6.6%[11.6 µM]	.	.	.	.	-16.8%	.
O=C(O)CSc1c(-c2ccccc2)c2cc(Cl)ccc2[nH]c1=O	-6.5%	?	9.6%	26.8%	-10.5%	45.8%	i
CC(C)C(N)c1csc(NC(=O)Nc2ccc(OC(F)(F)F)cc2)n1 (stereo unspecified)	102.8%	.	.	.	.	.	.
O=C(Nc1cccc(-c2nn[nH]n2)c1)c1csc2c1CCCC2	-7.0%	?	-6.8%	16.0%	?	21.1%	i
O=c1[nH]c(C2C3CC4CC(C3)CC2C4)nc2ccccc12 (stereo unspecified)	0.0%	2.82µM*	-5.7%	0.4%	?	7.3%	i
Cc1ccc(S(=O)(=O)Nc2ccc(C(=O)N3CCCC3)cc2)c(C)c1NS(C)(=O)=O	0.9%	-2.6%	-2.4%	-12.2%	-2.1%	10.2%	.
CSCC[C@H](NC(=O)Cc1ccc(Cl)cc1)C(=O)N1CCC2(CC1)NCCc1[nH]cnc12	7.9%	-1.6%	-11.6%	1.9%	1.7%	15.4%	.

Screening data from PubChem BioAssay.
